The sample as a whole holds a higher share of hits than the screen did.
Dicer processing: blocks human Dicer maturation of pre-miR-21. z-score at 25 µM. 6% of 47,000 active. cat-ELCCA pre-miR-21 Dicer processing, chemiluminescence; hits give high values; in the data active means z-score above about 3, passing the limit was not always enough;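 further: higher signal means more uncleaved substrate so more Dicer inhibition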
A number is an active result; – = inactive.

SMILES | Dicer processing
COc1ccc(N=C(c2ccccc2)c2c(C)[nH]n(-c3ccccc3)c2=O)cc1 | –
O=C(CC1(O)C(=O)Nc2ccc(Br)cc21)c1ccc2ccccc2c1 (configuration not stated) | –
CC1=C(C(=O)Nc2cc(C)ccn2)C(c2ccc(F)cc2)C2=C(CC(C)(C)CC2=O)N1 (configuration not stated) | –
Cc1nnc2c(N3CCN(Cc4ccccc4)CC3)nc3ccccc3n12 | –
Cc1ccc2c(Cl)c(C(=O)Nc3nc(C)c(C)s3)sc2c1 | 3.6
O=C1OC(c2ccccc2)=N/C1=C/c1cccs1 | –
COC(=O)C1=C(C)NC2=C(C(=O)CC(C)(C)C2)C1c1cccc(F)c1 (configuration not stated) | –
COc1ccc(C2Oc3c(OC)cccc3C3CC(c4cc(C)ccc4O)=NN32)cc1O (configuration not stated) | –
O=C(Nc1nnc(C(F)(F)F)s1)c1ccc(F)c(Cl)c1 | –
N#Cc1ccc(S(=O)(=O)N2CCNC(=O)C2CC(=O)Nc2cc(Cl)ccc2Cl)cc1 (configuration not stated) | –
COc1ccc(Cl)cc1NC(=O)Nc1sccc1-c1nc2ccccc2s1 | 5.09
CC(C)=NN/C(N)=N/C(=S)Nc1ccccc1 | 4
CC(C)(C)OC(=O)NC1CCN(S(=O)(=O)c2ccc(Cl)cc2)CC1 | –
COc1cc2nc(-c3ccc(C)cc3)oc(=O)c2cc1OC | –
Cn1ncc2c(c(S(=O)(=O)Cc3ccc(Cl)cc3Cl)nn2C)c1=O | –
Cc1ccnc(NC(c2ccc(N(C)C)cc2)c2ccc3cccnc3c2O)c1 (configuration not stated) | –
O=c1c2cc(-c3ccccc3)sc2[nH]c(=S)n1-c1ccccc1 | 4.06
CNC(=O)NNc1ccc(-c2csnn2)cc1 | –
O=c1oc(-c2cccs2)nc2sc3c(c12)CCCCC3 | –
c1ccc2c(c1)nc1n2CN(CCN2CCOCC2)CN1 | 3.2
CC(C)c1cc(=O)n2c([nH]c3ccccc32)c1C#N | –
O=C(/C=C/c1ccccc1)NC(=S)Nc1cc(C(F)(F)F)cc(C(F)(F)F)c1 | –
COc1cccc(C(Nc2cc(C)ccn2)c2ccc3ccc(C)nc3c2O)c1 (configuration not stated) | 6.83
O=c1oc2c(Cl)cc(Cl)cc2cc1-c1nc2ccccc2[nH]1 | –
Cc1cc(C)c2c(n1)sc1c(SCc3ccc(F)cc3)ncnc12 | –
SMILES | Dicer processing
CCOC(=O)c1c[nH]c2ccccc2c1=O | 3
O=C1CCC(c2ccccc2)C(O)=C1C=Nc1ccc(Cl)cc1 (configuration not stated) | –
CCOC(=O)c1sc2sc(C(=O)c3ccc(Cl)cc3)c(C)c2c1C | –
CC1CCC(C(C)C)C(NC(=O)c2c(Cl)cccc2Cl)C1 (configuration not stated) | –
COC(=O)CSc1nc2sc3c(c2c(=O)n1-c1ccc(OC)cc1)CCCC3 | –
COc1ccc(OCC(O)Cn2c(C)[n+](C)c3ccccc32)cc1 (configuration not stated) | 3.8
C=CCNC(=O)Cc1c(C)oc2ccccc12 | –
COc1ccccc1-c1nnc(SCC#CCO)o1 | –
COc1ccccc1CN1CCN(Cc2c[nH]c3ccccc23)CC1 | –
O=C(CSc1nnc(-c2ccc(Cl)cc2)o1)Nc1nnc(-c2ccco2)s1 | –
CSc1cc(C(F)(F)F)c(C(=O)Nc2c(C)cccc2C)cn1 | –
CSc1sc(C(=O)Nc2cccc(Cl)c2)cc1-c1nc(-c2ccc(Cl)cc2)cs1 | –
CC1CN(C(=O)C2c3ccccc3Oc3ccccc32)CC(C)O1 (configuration not stated) | –
CCCc1n(CC(O)COc2ccccc2C)c2ccccc2[n+]1C (configuration not stated) | –
CCOC(=O)CC1Sc2ccccc2N=C1SCC(=O)Nc1cccc(C(F)(F)F)c1 (configuration not stated) | –
Cn1c(-c2ccc(F)cc2)cnc1NCc1c(F)cccc1Cl | –
Cc1cc(C)nc(Nc2ccccc2O)n1 | –
Cc1ccc2c(c1)-c1cc(C)nn1C(c1ccc(N(C)C)cc1)N2 (configuration not stated) | 6.8
CC1=NN(c2cccc(C(=O)O)c2)C(=O)C1 | –
CCOC(=O)NC(Nc1ccc(F)c(Cl)c1)(C(=O)OCC)C(F)(F)F (configuration not stated) | –
CCOC(=O)c1sc(SC)c2c1CCC=C2 | –
CCOC(=O)c1cnc(Nc2ccc(C)cc2)nc1C(F)(F)F | –
CN=C(N)NCCC[C@H](N)C(=O)O | –
O=c1c2c(nc(NCCCO)n1-c1ccccc1)-c1ccccc1CC21CCCC1 | –
Cn1c(SCC(=O)c2ccc(F)cc2)nnc1-c1ccc2ccccc2c1 | –
SMILES | Dicer processing
Cc1ccccc1C(=O)N1NC(=Nc2ccccc2)SC1(C)C | –
N/C(=N\O)c1cnc(-c2ccncc2)nc1N | –
COc1cccc(/C=C2\SC(=S)NC2=O)c1OC | –
c1ccc(-c2nc3ccccc3s2)cc1 | –
CCOc1ccccc1N1C(=O)C2C3c4ccccc4C(CO)(c4ccccc43)C2C1=O (configuration not stated) | –
COc1ccc(S(=O)(=O)N(c2ccc(Cl)cc2)S(=O)(=O)c2ccc(F)cc2F)cc1 | –
O=[N+]([O-])c1cccnc1NCc1ccc(Cl)cc1 | –
COC(=O)c1cccc(Nc2nc(-c3cccnc3)nc3ccccc23)c1 | –
Nc1c(C(=O)Nc2ccccc2)oc2ccccc12 | 5.4
CCCN1C(=O)C(O)(CC(=O)c2c(C)coc2C)c2cc(Br)ccc21 (configuration not stated) | –
CN(C)c1ccc(C2CC(=O)c3ccccc3N2)cc1 (configuration not stated) | –
NC(=O)C1CCN(C(=O)/C=C/C(=O)O)CC1 | –
COC(=O)CCS(=O)(=O)c1ccc(Br)cc1 | –
CCCn1c(=O)cc(N)n(-c2ccccc2C)c1=O | –
COc1ccc(OC)c(CN2CCN(Cc3ccncc3)CC2)c1 | –
O=C(O)C1=C(C(=O)Nc2ccccc2)SCCS1 | –
Cc1ccc(C2Nc3ccccc3NC3=C2C(=O)CC(c2ccc4c(c2)OCO4)C3)s1 (configuration not stated) | 5.42
CC(C)N(Cc1ccccc1)S(=O)(=O)c1ccccc1 | –
COC(=O)c1cc(=O)n(-c2cc(C(F)(F)F)cc(C(F)(F)F)c2)[nH]1 | –
Cc1cc(NC(=O)C2Sc3nnc(C)n3NC2c2ccc(Cl)cc2)ccc1Br (configuration not stated) | 3.7
O=C1CC(c2cccs2)c2c(n[nH]c2-c2ccccc2)N1 (configuration not stated) | –
COc1ccccc1C1CCN(S(=O)(=O)c2ccc(C)cc2)CC1 | –
Cc1ccccc1CN1C(=O)C(O)(c2c[nH]c3ccccc23)c2ccccc21 (configuration not stated) | –
O=C(Nc1ccc(Cl)cc1)Nc1nc(-c2cc(Cl)c(Cl)s2)cs1 | –
Oc1ccccc1C1=NN2C(C1)c1ccccc1OC2c1cccnc1 (configuration not stated) | 12

High-throughput results as filed in PubChem BioAssay.
